PubChem BioAssay
Active and inactive are the calls of the source.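 The calls were made as follows, unless noted: active = efflux inhibition above 0.42, the validation set average plus 4 SD; inconclusive = no clear call, values can overlap the other calls; inactive = the rest.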

Assays:
[1] = inhibitors of CD8+ T cell-vesicle binding, pilot screen, LFA-1/ICAM-1 modulator project, MLPCN validation set, flow cytometry (AID 2523;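 active = response below a set limit, under 55% cells CD8-positive and vesicle-bound, and CD8 cells' 90th-percentile brightness under 279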;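 as to vesicle binding response: mean PE anti-B7-1 fluorescence of CD8+ cells relative to row control; 100% = QL9-loaded vesicles with DMSO vehicle in the same plate row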); settings: 2C mouse CD8+ T cells, at 7 µM, stronger effect = lower value; double positive events: measured here: CD8+/vesicle+ event percentage
[2] = target: Integrin beta-1 (Homo sapiens) + Integrin alpha-4 (Homo sapiens) (UniProt P13612+P05556); assay: inhibition of HUTS-21 binding to VLA-4, pilot screen, VLA-4 allosteric modulator project, U937 cells, HUTS-21 mAb, flow cytometry, validation set (AID 2674;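 active = inhibition above 50%, about 3 SD of the validation set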;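 also: antibody binding induced by the VLA-4 ligand LDV present at three times its Kd; 0% = LDV ligand with antibody and no compound and 100% = antibody without LDV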); settings: HUTS-21 LIBS mAb binding, at 6.7 µM, stronger effect = higher value, binding induced by LDV ligand
Sequence of Integrin beta-1 (Homo sapiens) + Integrin alpha-4 (Homo sapiens) (P05556 whole entry, looked up): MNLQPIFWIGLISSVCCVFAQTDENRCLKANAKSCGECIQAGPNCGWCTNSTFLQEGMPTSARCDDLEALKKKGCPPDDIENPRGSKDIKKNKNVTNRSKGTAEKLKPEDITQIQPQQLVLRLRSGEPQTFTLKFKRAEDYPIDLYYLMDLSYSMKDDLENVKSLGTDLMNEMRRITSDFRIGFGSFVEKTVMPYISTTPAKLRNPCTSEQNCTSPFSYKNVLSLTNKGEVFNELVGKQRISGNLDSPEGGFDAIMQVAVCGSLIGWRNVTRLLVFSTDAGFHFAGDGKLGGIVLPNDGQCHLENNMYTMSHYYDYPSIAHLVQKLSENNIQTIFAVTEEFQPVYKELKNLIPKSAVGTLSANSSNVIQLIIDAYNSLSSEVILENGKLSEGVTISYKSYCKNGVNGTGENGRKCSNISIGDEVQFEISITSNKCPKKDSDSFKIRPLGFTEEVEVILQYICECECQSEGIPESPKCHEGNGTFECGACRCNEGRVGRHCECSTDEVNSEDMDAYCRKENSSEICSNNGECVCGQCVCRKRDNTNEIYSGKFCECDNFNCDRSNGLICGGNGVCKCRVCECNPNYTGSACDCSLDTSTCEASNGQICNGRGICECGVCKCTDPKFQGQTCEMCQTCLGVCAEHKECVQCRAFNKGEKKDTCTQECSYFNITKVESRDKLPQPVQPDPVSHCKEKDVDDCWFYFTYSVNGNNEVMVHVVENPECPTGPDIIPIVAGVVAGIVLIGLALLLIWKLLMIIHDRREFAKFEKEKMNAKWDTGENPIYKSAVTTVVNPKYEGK
Sequence of Integrin beta-1 (Homo sapiens) + Integrin alpha-4 (Homo sapiens) (P13612 whole entry, looked up): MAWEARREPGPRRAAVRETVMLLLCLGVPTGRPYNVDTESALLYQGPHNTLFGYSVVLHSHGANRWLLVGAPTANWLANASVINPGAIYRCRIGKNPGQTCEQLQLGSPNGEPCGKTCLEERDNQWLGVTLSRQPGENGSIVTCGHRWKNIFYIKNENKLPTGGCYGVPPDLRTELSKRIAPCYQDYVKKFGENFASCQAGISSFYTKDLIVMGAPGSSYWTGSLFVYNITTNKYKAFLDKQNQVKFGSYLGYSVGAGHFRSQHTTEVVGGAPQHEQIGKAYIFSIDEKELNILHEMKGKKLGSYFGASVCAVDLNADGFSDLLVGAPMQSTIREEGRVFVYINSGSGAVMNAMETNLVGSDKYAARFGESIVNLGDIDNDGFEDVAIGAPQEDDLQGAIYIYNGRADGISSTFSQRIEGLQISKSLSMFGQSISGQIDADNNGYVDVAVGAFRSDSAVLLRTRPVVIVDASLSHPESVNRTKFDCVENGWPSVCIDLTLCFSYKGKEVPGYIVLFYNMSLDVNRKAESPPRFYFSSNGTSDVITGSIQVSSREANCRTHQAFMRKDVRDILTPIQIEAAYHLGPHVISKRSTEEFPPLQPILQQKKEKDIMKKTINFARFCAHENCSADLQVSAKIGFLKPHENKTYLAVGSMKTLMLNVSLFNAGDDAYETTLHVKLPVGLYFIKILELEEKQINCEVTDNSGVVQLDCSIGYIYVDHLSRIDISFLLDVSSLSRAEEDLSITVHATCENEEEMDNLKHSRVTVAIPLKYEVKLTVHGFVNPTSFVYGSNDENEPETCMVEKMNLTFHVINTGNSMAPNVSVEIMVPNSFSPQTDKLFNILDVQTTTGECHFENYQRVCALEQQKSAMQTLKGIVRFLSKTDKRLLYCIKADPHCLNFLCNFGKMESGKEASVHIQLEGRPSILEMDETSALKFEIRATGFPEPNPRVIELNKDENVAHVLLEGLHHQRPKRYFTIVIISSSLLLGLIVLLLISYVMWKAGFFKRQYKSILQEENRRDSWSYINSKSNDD

[3] = superoxide lowering in aged yeast cells, pilot screen, validation compound set (AID 2706;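 active = superoxide response below 65% of plate, a cut near 3 SD across the whole screen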;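 also: yeast exposed to compound for one week at 30 degrees C before staining; 100% = mean of all compound wells on the same plate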); settings: S. cerevisiae aging, superoxide DHE fluorescence; at 10 µM, stronger effect = lower value
[4] = target: Beta-adrenergic receptor kinase 1 (Homo sapiens) (UniProt P25098); assay: GRK2 binders displacing RNA aptamer, biochemical, validation, human GRK2, bead flow cytometry (AID 488806;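 active = aptamer binding inhibition above 30%, about 3 SD of noise from non-fluorescent compounds; inactive = inhibition at or below 30%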); settings: bead-bound GRK2, FAM-aptamer displacement, at 10 µM, stronger effect = higher value
Sequence of Beta-adrenergic receptor kinase 1 (Homo sapiens) (P25098 whole entry, looked up): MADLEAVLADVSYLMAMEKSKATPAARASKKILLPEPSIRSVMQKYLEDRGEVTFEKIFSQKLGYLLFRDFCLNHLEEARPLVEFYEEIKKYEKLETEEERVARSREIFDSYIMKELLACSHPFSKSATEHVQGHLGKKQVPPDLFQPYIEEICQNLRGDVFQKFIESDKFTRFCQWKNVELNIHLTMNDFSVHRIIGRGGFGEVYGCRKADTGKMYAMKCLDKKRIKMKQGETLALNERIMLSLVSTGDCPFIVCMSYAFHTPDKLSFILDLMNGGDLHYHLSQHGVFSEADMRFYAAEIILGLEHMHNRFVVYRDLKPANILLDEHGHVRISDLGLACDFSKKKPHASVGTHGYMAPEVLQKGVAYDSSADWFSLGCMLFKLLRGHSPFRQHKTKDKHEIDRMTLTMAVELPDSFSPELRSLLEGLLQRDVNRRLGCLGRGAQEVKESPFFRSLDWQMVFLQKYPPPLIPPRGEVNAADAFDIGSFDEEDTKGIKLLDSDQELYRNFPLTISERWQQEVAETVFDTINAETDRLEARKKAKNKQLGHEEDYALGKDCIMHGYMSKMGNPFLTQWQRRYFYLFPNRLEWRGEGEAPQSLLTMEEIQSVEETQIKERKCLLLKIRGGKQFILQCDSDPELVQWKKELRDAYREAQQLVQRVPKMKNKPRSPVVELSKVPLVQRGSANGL

[5] = target: Beta-2 adrenergic receptor (Homo sapiens) (UniProt P07550); assay: beta2AR agonists driving receptor internalization, pilot screen, cell-based, FAP fluorogen, flow cytometry, validation set (AID 504459;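 active = percent response above 42, roughly 3 SD of non-fluorescent test compounds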;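 also: agonist-driven loss of surface beta2AR via internalization measured by FAP dye flow cytometry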); settings: Am2.2-beta2AR cells, FAP surface receptor flow cytometry; at 10 µM; stronger effect = higher value
Sequence of Beta-2 adrenergic receptor (Homo sapiens) (P07550 whole entry, looked up): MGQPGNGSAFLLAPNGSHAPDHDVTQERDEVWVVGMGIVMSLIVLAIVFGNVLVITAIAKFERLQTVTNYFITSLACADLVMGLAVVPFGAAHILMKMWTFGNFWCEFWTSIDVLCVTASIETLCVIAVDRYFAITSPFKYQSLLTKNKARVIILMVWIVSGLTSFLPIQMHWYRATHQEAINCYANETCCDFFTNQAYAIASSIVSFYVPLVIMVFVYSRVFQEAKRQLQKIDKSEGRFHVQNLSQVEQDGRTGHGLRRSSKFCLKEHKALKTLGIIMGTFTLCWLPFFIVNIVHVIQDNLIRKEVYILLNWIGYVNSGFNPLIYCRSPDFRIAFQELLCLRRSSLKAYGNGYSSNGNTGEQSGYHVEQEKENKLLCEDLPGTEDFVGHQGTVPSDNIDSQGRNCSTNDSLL

[6] = target: AP-2 complex subunit beta (Homo sapiens) (UniProt P63010); assay: inhibitors of arrestin peptide binding to AP2, pilot screen, biochemical, validation set, GST-AP2 beads, flow cytometry (AID 504541;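 active = inhibition above 54%, about 3 SD of non-fluorescent compounds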;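 also: AP2 carries R879A mutation and is captured from E. coli lysate; bead-bound FITC arrestin peptide fluorescence measuring arrestin peptide binding to AP2; 0% = DMSO wells and 100% = excess unlabeled arrestin peptide control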); settings: FITC arrestin peptide, at 10 µM, stronger effect = higher value, AP2 beta2 appendage fragment, R879A mutant
Sequence of AP-2 complex subunit beta (Homo sapiens) (P63010 whole entry, looked up, the tested form may be a part, one chain of several): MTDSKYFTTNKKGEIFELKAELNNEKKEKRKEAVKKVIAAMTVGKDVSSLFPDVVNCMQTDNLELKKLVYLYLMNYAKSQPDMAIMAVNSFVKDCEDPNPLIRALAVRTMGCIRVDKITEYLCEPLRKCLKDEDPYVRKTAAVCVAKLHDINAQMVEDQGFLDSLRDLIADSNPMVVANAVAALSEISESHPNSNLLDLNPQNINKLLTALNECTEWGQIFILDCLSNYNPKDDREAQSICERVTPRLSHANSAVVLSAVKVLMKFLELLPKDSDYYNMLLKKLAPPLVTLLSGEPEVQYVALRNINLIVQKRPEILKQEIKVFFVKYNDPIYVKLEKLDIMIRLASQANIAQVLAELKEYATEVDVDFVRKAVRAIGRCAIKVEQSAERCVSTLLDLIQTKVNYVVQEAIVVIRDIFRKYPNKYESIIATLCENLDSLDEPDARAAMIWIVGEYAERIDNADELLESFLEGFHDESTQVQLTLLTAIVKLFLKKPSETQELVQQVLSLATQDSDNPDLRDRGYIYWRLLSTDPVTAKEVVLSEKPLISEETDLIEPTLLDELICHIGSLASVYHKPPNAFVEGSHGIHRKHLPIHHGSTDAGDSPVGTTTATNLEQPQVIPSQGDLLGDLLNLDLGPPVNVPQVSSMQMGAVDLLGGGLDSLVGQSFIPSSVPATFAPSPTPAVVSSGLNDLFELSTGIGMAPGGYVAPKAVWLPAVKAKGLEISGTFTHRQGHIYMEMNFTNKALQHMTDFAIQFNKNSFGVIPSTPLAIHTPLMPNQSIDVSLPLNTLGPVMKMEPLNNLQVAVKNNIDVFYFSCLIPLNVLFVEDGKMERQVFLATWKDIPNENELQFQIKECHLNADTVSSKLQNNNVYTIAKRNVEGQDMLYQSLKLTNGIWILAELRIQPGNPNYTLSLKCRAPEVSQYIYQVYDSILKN

[7] = yeast V-ATPase proton transport modulators, S. cerevisiae, pHLuorin, HTS validation (AID 504600; in the data active = response above about 15%;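 also: plate controls were DMSO for no effect and reference compound for full effect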); settings: S. cerevisiae pHLuorin cytosolic pH, at 10 µM, stronger effect = higher value
[8] = tested on: anti-desmoglein-3 scFv antibody binding to human DSG3; assay: inhibitors of anti-DSG3 scFv binding to DSG3, pilot screen, biochemical, validation compound set, bead-based, flow cytometry (AID 588368;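 active = binding below the plate cutoff, the plate median minus 3 SD, with a reading above zero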;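 also: signal is the median channel fluorescence of bead-bound GFP antibody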); settings: Protein G beads, DSG3-Fc, scFv-GFP binding, at 10 µM, stronger effect = lower value
[9] = inhibitors of fungal efflux pumps CDR1, CDR2, MDR1, pilot screen, validation compound set, multiplex, phenotypic (AID 588506);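 also: Nile Red retained in cells so higher fluorescence means more efflux inhibition; 0 = negative control wells and 1 = enniatin B 25 µM full block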; settings: S. cerevisiae pump-expressing triplex, Nile Red efflux flow cytometry; at 10 µM; stronger effect = higher value; the pumps come from Candida albicans
[10] = target: ATP-binding cassette sub-family B member 6 (Homo sapiens) (UniProt Q9NP58); assay: ABCB6 transporter inhibitors, pilot screen, K562-ABCB6 cells, flow cytometry, validation set (AID 588550;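 active = inhibition above the screen-wide mean plus 3 SD, about 51%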;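 also: 0% = DMSO wells and 100% = benzethonium chloride 70 µM positive control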); settings: K562-ABCB6 porphyrin accumulation, 1 h, at 10 µM, stronger effect = higher value
Sequence of ATP-binding cassette sub-family B member 6 (Homo sapiens) (Q9NP58 whole entry, looked up): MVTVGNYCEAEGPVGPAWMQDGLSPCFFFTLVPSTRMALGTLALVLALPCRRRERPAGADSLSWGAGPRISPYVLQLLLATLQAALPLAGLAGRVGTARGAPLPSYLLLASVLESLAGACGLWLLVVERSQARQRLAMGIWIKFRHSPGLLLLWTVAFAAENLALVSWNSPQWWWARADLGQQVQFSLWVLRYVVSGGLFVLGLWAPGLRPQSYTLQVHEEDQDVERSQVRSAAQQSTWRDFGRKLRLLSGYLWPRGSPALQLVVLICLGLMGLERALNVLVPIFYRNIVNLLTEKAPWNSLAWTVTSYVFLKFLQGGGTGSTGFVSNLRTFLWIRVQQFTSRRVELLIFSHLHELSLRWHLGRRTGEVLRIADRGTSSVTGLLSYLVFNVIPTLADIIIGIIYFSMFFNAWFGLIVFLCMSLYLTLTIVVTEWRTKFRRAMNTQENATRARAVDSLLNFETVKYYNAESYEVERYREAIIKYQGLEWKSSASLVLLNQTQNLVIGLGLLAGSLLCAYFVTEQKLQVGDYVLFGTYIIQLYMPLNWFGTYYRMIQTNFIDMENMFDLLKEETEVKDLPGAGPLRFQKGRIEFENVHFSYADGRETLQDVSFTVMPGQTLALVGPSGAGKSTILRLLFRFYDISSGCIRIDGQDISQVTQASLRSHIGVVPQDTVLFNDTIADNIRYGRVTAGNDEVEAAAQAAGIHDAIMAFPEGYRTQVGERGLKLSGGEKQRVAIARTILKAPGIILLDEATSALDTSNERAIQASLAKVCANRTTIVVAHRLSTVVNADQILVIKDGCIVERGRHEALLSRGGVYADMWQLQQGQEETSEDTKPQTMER

[11] = promoters of myeloid differentiation in arrested cells, primary screen, cell-based, GFP/MAC1 double positive, flow cytometry, validation set (AID 588685;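 active = differentiation response of at least 50%, scaled between solvent and reference control, from cells with both markers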;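 also: compound exposure lasts four days before antibody staining and flow analysis; 0% = DMSO wells and 100% = 5 µM fulvestrant positive control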); settings: ER-HoxA9 marrow cells, stronger effect = higher value, normalized: vehicle 0, fulvestrant 100

Structure (SMILES) | double positive events [1] [%] | vesicle binding response [1] | inhibition [2] | superoxide response (% of plate) [3] | aptamer binding inhibition [4] | response [5] | inhibition [6] | response [7] | binding (% of control) [8] | efflux inhibition (fraction of control) [9] | inhibition [10] | differentiation response [11]
C=C(C)COc1ccc(-c2nc(N)ncc2-c2ccc(OC)cc2)c(O)c1 | 55.6 | 43.9% (inactive) | 20.3% (inactive) | 111% (inactive) | 1% (inactive) | -10.8% (inactive) | -4.84% (inactive) | 1.42% (inactive) | 92% (inactive) | -0.45 (inactive) | 4% (inactive) | -9.53% (inactive)
CN1CCN(CCCN2c3ccccc3Sc3ccc(C(F)(F)F)cc32)CC1 | 64.7 | 215% (inactive) | 57.6% (active) | 80.3% (inactive) | -2% (inactive) | 23.7% (inactive) | 1.45% (inactive) | 24.5% (active) | 109% (inactive) | 0 (inactive) | 8% (inactive) | 7.82% (inactive)
O=C(NCCc1nc2ccccc2[nH]1)c1cccc(Br)c1 | 72.8 | 224% (inactive) | 11.9% (inactive) | 92.6% (inactive) | 4% (inactive) | -6.54% (inactive) | -1.76% (inactive) | 3.78% (inactive) | 97.8% (inactive) | -0.1 (inactive) | 5% (inactive) | 0.8% (inactive)
CCc1cc2c3c(c(=O)oc2cc1O)CCCC3 | 67.8 | 257% (inactive) | -18.2% (inactive) | 93.2% (inactive) | 1% (inactive) | 1.88% (inactive) | -7.42% (inactive) | 2.52% (inactive) | 99.5% (inactive) | -0.21 (inactive) | 11% (inactive) | 4% (inactive)
COc1cccc(OC)c1C(=O)NCCSC1CCCCC1 | 61.3 | 68.6% (inactive) | 1.59% (inactive) | 85.2% (inactive) | 1% (inactive) | 0.14% (inactive) | -3.95% (inactive) | -0.98% (inactive) | 104% (inactive) | -0.25 (inactive) | -5% (inactive) | -16.3% (inactive)
COc1cc(NC(=O)N[C@@H](Cc2ccccc2)C(=O)O)cc(OC)c1 | 62.8 | 221% (inactive) | 9.1% (inactive) | 106% (inactive) | 3% (inactive) | -10.8% (inactive) | -3.53% (inactive) | 22.2% (active) | 105% (inactive) | -0.09 (inactive) | 2% (inactive) | 0.92% (inactive)
COCc1cc(=O)[nH]c(Nc2nc3ccccc3o2)n1 | 62.6 | 117% (inactive) | -7.93% (inactive) | 86.3% (inactive) | 3% (inactive) | -16.5% (inactive) | -0.3% (inactive) | 6.3% (inactive) | 108% (inactive) | 0 (inactive) | 4% (inactive) | 6.83% (inactive)
O=C(Cc1ccc(Br)cc1)c1ccc(O)cc1O | 58.3 | 228% (inactive) | -23.6% (inactive) | 97.7% (inactive) | -1% (inactive) | -3.21% (inactive) | -2.59% (inactive) | 1.13% (inactive) | 105% (inactive) | 0.09 (inactive) | 2% (inactive) | 12.3% (inactive)
CC1(C)C2CCC1(C(=O)O)c1nc3ccccc3nc12 (configuration not stated) | 61.8 | 372% (inactive) | -1.12% (inactive) | 72.9% (inactive) | 2% (inactive) | -10.7% (inactive) | 6.26% (inactive) | 0.59% (inactive) | 100% (inactive) | 0.04 (inactive) | 20% (inactive) | -6.96% (inactive)
CC[n+]1ccc2cc(OC)c(OC)cc2c1Cc1ccc(OC)c(OC)c1 | 64 | 174% (inactive) | -10.5% (inactive) | 98.6% (inactive) | 2% (inactive) | -11.2% (inactive) | -12.4% (inactive) | -0.56% (inactive) | 106% (inactive) | -0.09 (inactive) | 6% (inactive) | -1.05% (inactive)
O=c1[nH]cnc2c1ncn2[C@@H]1O[C@H](CO)[C@@H](O)[C@H]1O | 62 | 140% (inactive) | -15.6% (inactive) | 86.8% (inactive) | 2% (inactive) | -18% (inactive) | -10.3% (inactive) | -0.11% (inactive) | 106% (inactive) | 0.12 (inactive) | 5% (inactive) | -7.94% (inactive)
COc1cc2ccc(=O)oc2c(O)c1OCC=C(C)C | 63.7 | 190% (inactive) | -12.9% (inactive) | 102% (inactive) | -1% (inactive) | -9.13% (inactive) | -0.67% (inactive) | -0.32% (inactive) | 98.2% (inactive) | 0.05 (inactive) | 10% (inactive) | 7.09% (inactive)
N/C(=N/OS(=O)(=O)c1ccc([N+](=O)[O-])cc1)c1ccncc1 | 61.1 | 135% (inactive) | 1.59% (inactive) | 108% (inactive) | 1% (inactive) | -5.72% (inactive) | -1.57% (inactive) | 6.86% (inactive) | 107% (inactive) | -0.08 (inactive) | 18% (inactive) | -8.96% (inactive)
O=C(c1cc2cc(Br)ccc2o1)N1CCCCC1 | 63.8 | 320% (inactive) | 10.5% (inactive) | 86.2% (inactive) | -4% (inactive) | -13.7% (inactive) | -1.81% (inactive) | -0.39% (inactive) | 73.3% (active) | 0.05 (inactive) | 6% (inactive) | 4% (inactive)
COc1ccc(C(=O)C2CCCCC2=O)cc1 (configuration not stated) | 67.8 | 193% (inactive) | 9.1% (inactive) | 100% (inactive) | 0% (inactive) | 15.9% (inactive) | 2.47% (inactive) | -6% (inactive) | 101% (inactive) | 0.04 (inactive) | 16% (inactive) | -7.94% (inactive)
O=C1N[C@@H](Cc2cnc[nH]2)C(=O)N2CCC[C@@H]12 | 59.8 | 103% (inactive) | 12.3% (inactive) | 125% (inactive) | 2% (inactive) | 6.03% (inactive) | -3.62% (inactive) | 6.06% (inactive) | 100% (inactive) | -0.07 (inactive) | -2% (inactive) | -7.5% (inactive)
O=c1[nH]c(Cc2ccccc2)nc2c1oc1ccccc12 | 58.4 | 200% (inactive) | -7.25% (inactive) | 94% (inactive) | 12% (inactive) | 0.02% (inactive) | -7.86% (inactive) | -2.08% (inactive) | 97% (inactive) | -0.17 (inactive) | 4% (inactive) | -4% (inactive)
CCN(CC)CCNC(=O)c1cc(S(C)(=O)=O)ccc1OC | 58.8 | 219% (inactive) | -1.79% (inactive) | 88.3% (inactive) | 4% (inactive) | 4.46% (inactive) | -1.05% (inactive) | 4.62% (inactive) | 101% (inactive) | -0.28 (inactive) | 5% (inactive) | -5.6% (inactive)
COc1ccc(CCNC(=O)c2c(O)c3c([nH]c2=O)CCCC3)cc1 | 62.2 | 180% (inactive) | 3.14% (inactive) | 124% (inactive) | -6% (inactive) | -28.9% (inactive) | -16.3% (inactive) | 9.51% (inactive) | 30.9% (active) | 0 (inactive) | 1% (inactive) | -0.06% (inactive)
Cc1ccc2c(c1)c1c(n2C)C(=O)CCC1 | 57.6 | 126% (inactive) | -7.79% (inactive) | 86.4% (inactive) | 2% (inactive) | 6.59% (inactive) | -3.89% (inactive) | -3.07% (inactive) | 97.9% (inactive) | 0.41 (inactive) | 0% (inactive) | -8.96% (inactive)
COc1ccc(/C=C2\CCn3c2nc2cc(C(=O)O)ccc2c3=O)cc1OC | 60.5 | 178% (inactive) | 5.61% (inactive) | 108% (inactive) | 1% (inactive) | 7.98% (inactive) | -3.78% (inactive) | 0.13% (inactive) | 102% (inactive) | 0 (inactive) | 2% (inactive) | -8.96% (inactive)
COc1ccc(C)cc1S(=O)(=O)Nc1ccc(F)cc1 | 64.5 | 172% (inactive) | 5.61% (inactive) | 98.8% (inactive) | 1% (inactive) | 0.44% (inactive) | 2.42% (inactive) | -2.48% (inactive) | 102% (inactive) | 0.06 (inactive) | 17% (inactive) | -3.11% (inactive)
CN(C)CCOc1ccccc1Cc1ccccc1 | 69.2 | 210% (inactive) | 23.6% (inactive) | 85.8% (inactive) | 4% (inactive) | -20.2% (inactive) | -8.22% (inactive) | -1.1% (inactive) | 104% (inactive) | -0.13 (inactive) | 14% (inactive) | -1.05% (inactive)
CCc1cccc(OC2OC(CO)C(O)C(O)C2NC(C)=O)c1 (configuration not stated) | 69.6 | 308% (inactive) | -5.38% (inactive) | 98.7% (inactive) | 1% (inactive) | -16.8% (inactive) | -1.83% (inactive) | 4.31% (inactive) | 103% (inactive) | -0.13 (inactive) | 7% (inactive) | 0.92% (inactive)
CC(=O)O[C@]1(C(C)=O)CC[C@H]2[C@@H]3C=C(C)C4=CC(=O)CC[C@]4(C)[C@H]3CC[C@@]21C | 65.3 | 252% (inactive) | -0.27% (inactive) | 95.9% (inactive) | 3% (inactive) | -24.4% (inactive) | 1.74% (inactive) | -0.81% (inactive) | 101% (inactive) | 0.29 (inactive) | -2% (inactive) | 7.82% (inactive)
N=C1C(c2ccccc2)=C(O)CN1CCCO | 58.1 | 157% (inactive) | 2.3% (inactive) | 91.2% (inactive) | 3% (inactive) | -12.9% (inactive) | -7.8% (inactive) | -6.01% (inactive) | 93.8% (inactive) | -0.06 (inactive) | 12% (inactive) | -31.2% (inactive)
